Bioassay records: PubChem BioAssay, National Center for Advancing Translational Sciences (NCATS)
Most compounds without a hit are left out; they make up all but 0.72% or so of the library.
USP2a block: qHTS Assay for Inhibitors of Ubiquitin-specific Protease USP2a Using CHOP2 as the Reporter; Ubiquitin carboxyl-terminal hydrolase 2 (Homo sapiens), O75604; USP2 core, Ub-CHOP2 coupled fluorogenic reporter, 485/531; Potency, µM (top dose mostly 38.3 µM), without a hit: at the highest dose activity change, negative = inhibition, hits mostly inhibitors; 330,000 compounds, 0.01% hits; AID 463254, 2010;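 further: potency means the concentration at half of the fitted maximal effect; plate controls were DMSO wells for no effect and full inhibition by NEM control for full effect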
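Cell-free coupled assay: 10nM USP2 core preincubated 30min RT with compound in Tris-HCl pH 8.0/CaCl2/CHAPS buffer, then 25nM Ub-CHOP2 and 25nM reporter substrate; fluorescence (Ex 485/Em 531) read after 60min RT, normalized to NEM inhibition, concentration-response curves fitted.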
CtBP-E1A inh: qHTS Assay for Inhibitors of the CtBP/E1A Interaction; AlphaScreen GST-E1A/His-CtBP binding, 1536-well; stronger effect = lower value; activity change, % (test concentration not listed); 340,000 compounds, 0.49% hits; in the data active means activity change below about -65%; inconclusive means mostly about -30% to -63%
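Protein mix (5X: 125 nM each GST-E1A, His-CtBP) was incubated with pinned compound 2 h at 37 deg C in dark, in 50 mM Tris pH 8.0 buffer with 300 mM NaCl. Glutathione donor and nickel acceptor beads followed; AlphaScreen signal read after 1 h.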
PI4K2A inh: qHTS for small molecular inhibitors of PI4K2A. Phosphatidylinositol 4-kinase type 2-alpha (Homo sapiens), Q9BTU6. purified PI4K2A, ADP-Glo luminescence, 1 h; stronger effect = lower value. activity change, negative = inhibition, % at 76.9 µM. 420,000 compounds, 0.13% hits; in the data active means activity change below about -50%; inconclusive means mostly about -30% to -49%;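 further: -100% = wells without enzyme as full effect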
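In this quantitative HTS, ADP production by PI4K2A was quantified luminescently after 1 h at ambient temperature; 100 microM adenosine served as plate-quality control.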
Six1-Eya2 inh: qHTS Assay for Inhibitors of the Six1/Eya2 Interaction; Homeobox protein SIX1 (Homo sapiens) + Protein phosphatase EYA2 (Homo sapiens), …; AlphaScreen GST-Six1/His-Eya2 binding, biochemical; stronger effect = lower value; activity change, % (concentration not given with the values); 360,000 compounds, 0.56% hits; AID 651725, 2012; in the data active means activity change below about -65%; inconclusive means mostly about -30% to -63%
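Six1/Eya2 binding was read as AlphaScreen signal after compounds were pinned into GST-Six1 plus His-tagged Eya2 (5X stock 250/500 nM) in pH 8.0 Tris/NaCl/TCEP buffer, beads added, then incubated 1 h, 37 C, dark.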
RGS4 inhibitor: Inhibitors of Regulator of G Protein Signaling (RGS) 4: qHTS; Transcreener GDP fluorescence polarization, RGS4-accelerated GTP hydrolysis; Potency, µM (top dose mostly 114 µM), without a hit: at the top dose activity change, negative = inhibition, usual class: inhibitors; 390,000 compounds, 0.039% hits; further: potency means the concentration at half of the fitted maximal effect; nearly all actives have a fitted effect of over 75% in size
Target sequence (P49798 whole entry, looked up): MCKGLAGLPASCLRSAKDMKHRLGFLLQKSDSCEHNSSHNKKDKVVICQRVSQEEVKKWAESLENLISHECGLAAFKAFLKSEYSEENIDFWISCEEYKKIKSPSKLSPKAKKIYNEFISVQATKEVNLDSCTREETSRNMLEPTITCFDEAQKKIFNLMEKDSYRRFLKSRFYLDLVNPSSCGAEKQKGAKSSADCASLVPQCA
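MLSMR compounds (23 nl, pin-transferred) preincubated 10 min at room temperature with a 500nM (2x) first reagent, then RGS4 at 900nM (2x) plus Transcreener GDP mix added; fluorescence polarization (620/688 nm) read before and after 90 min at 30 °C.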
Eya2 inh: qHTS Assay for Inhibitors of the Phosphatase Activity of Eya2; Protein phosphatase EYA2 (Homo sapiens), O00167; recombinant Eya2, OMFP fluorescence dephosphorylation (OMFP is methylfluorescein phosphate); Potency, µM (top dose mostly 76.9 µM), without a hit: top-dose activity, negative = inhibition, usual class: inhibitors; 330,000 compounds, 0.006% hits; AID 488837, 2010; further: potency means the concentration at half of the fitted maximal effect
Target sequence (O00167 whole entry, looked up): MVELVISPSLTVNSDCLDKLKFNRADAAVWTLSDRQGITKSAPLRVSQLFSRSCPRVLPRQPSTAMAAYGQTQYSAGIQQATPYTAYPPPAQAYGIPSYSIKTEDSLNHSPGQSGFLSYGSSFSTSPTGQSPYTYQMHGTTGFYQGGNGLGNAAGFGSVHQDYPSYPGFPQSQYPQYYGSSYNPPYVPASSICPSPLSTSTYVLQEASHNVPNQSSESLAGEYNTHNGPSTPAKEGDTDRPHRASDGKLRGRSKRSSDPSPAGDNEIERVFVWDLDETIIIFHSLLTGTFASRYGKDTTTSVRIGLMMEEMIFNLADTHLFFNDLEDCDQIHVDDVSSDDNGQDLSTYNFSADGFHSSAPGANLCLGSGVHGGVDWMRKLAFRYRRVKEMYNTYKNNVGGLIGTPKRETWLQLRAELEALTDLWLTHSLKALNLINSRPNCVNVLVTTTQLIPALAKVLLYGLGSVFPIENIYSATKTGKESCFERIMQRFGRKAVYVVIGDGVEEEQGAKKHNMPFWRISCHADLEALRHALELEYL
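Eya2 (0.2 uM) preincubated 10 min at ambient with compound, then OMFP substrate added at 50 uM; 10 min reaction in 50 mM HEPES pH 7.5, 50 mM NaCl, 5 uM MgCl2, 0.05% BSA, 1 mM DTT. Fluorescence read at Ex 485/Em 525 nm.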
Starred values were filed as active, the others as inactive; [ ] = another dose, or the depositor's remark. Unless noted, the call rests on the fitted dose curve; in most records, active means well fitted curve in the direction sought with a large enough effect; inconclusive means small, poorly fitted or top-dose-only effect, or another doubt; inactive means no such curve, though single readings can be large; an effect the other way counts as inactive or inconclusive. Unless noted, on the % scale 0 is the no-effect control and ±100 the full control effect.

What do the screens show for `CCOc1cc(/C=N/NC(=O)COc2nc(C)cc(COC)c2C#N)ccc1O`?
USP2a block: 1%; PI4K2A inh: 0; Six1-Eya2 inh: inconclusive; RGS4 inhibitor: 16%; Eya2 inh: -29%

Results for CCOc1ccc(C2C(=O)N(C3CCCCCC3)CC(=O)N2Cc2ccc(F)cc2)cc1OC (stereo unspecified) ?
PI4K2A inh: -1; RGS4 inhibitor: 9%

Results for O=C(O)c1ccccc1-c1ccc(C=c2sc3nc4cc(Br)cnc4n3c2=O)o1 ?
CtBP-E1A inh: inconclusive; PI4K2A inh: inconclusive; Six1-Eya2 inh: -69*

Results for O=c1[nH][nH]cc1C=Nc1ccccc1O ?
USP2a block: 0%; CtBP-E1A inh: -83*; PI4K2A inh: 1; Six1-Eya2 inh: -77*; RGS4 inhibitor: -26%; Eya2 inh: -9%

How did O=c1cc(CSc2ccc(Cl)cc2)nc(-c2ccccc2)[nH]1 do in these assays?
USP2a block: 2%; CtBP-E1A inh: 1; PI4K2A inh: 4; Six1-Eya2 inh: 9; RGS4 inhibitor: 4%; Eya2 inh: 6%

How did COC(=O)c1ccc(NC(=O)c2ccccc2C(=O)Nc2ccc(C(=O)OC)cc2)cc1 do in these assays?
CtBP-E1A inh: 2; PI4K2A inh: 2; Six1-Eya2 inh: -1; RGS4 inhibitor: 17%

What do the screens show for `CCN1CCN(C(c2ccc(C(F)(F)F)cc2)c2ccc3cccnc3c2O)CC1` (stereo unspecified)?
USP2a block: 2%; CtBP-E1A inh: -1; PI4K2A inh: 15; Six1-Eya2 inh: -86*; RGS4 inhibitor: inconclusive; Eya2 inh: -9%

What do the screens show for `O=C(O)c1cccc(N2C(=O)c3cc([N+](=O)[O-])cc4cc([N+](=O)[O-])cc(c34)C2=O)c1`?
USP2a block: 1%; CtBP-E1A inh: -68*; PI4K2A inh: -67*; Six1-Eya2 inh: -75*; RGS4 inhibitor: -8%; Eya2 inh: -4%

What do the screens show for `O=[N+]([O-])c1cc(F)cc(F)c1Nc1ccc(F)cc1`?
CtBP-E1A inh: -67*; PI4K2A inh: -2; Six1-Eya2 inh: inconclusive; RGS4 inhibitor: 16%

How did c1c2c(cc3sc(N4CCOCC4)nc13)OCCO2 do in these assays?
USP2a block: -1%; CtBP-E1A inh: 4; PI4K2A inh: -51*; Six1-Eya2 inh: 0; RGS4 inhibitor: -28%; Eya2 inh: 2%

Results for Cc1ccc2[nH]c(=O)c(C3C(C#N)=C(N)Oc4c3ccc3cccnc43)cc2c1 (stereo unspecified) ?
USP2a block: -10%; CtBP-E1A inh: -92*; PI4K2A inh: 3; Six1-Eya2 inh: inconclusive; RGS4 inhibitor: inconclusive; Eya2 inh: -7%

Results for O=C(NN=Cc1cccc(O)c1O)c1ccccc1 ?
CtBP-E1A inh: -91*; PI4K2A inh: -3; Six1-Eya2 inh: -90*

How did COc1cc([N+](=O)[O-])cc(/C=N/NC(=O)c2cncc(Br)c2)c1O do in these assays?
USP2a block: 3%; CtBP-E1A inh: -90*; PI4K2A inh: -8; Six1-Eya2 inh: -93*; RGS4 inhibitor: 11%; Eya2 inh: 5%

Results for COc1ccc(CC(N)c2csc(Nc3cccc(OC)n3)n2)cc1 (stereo unspecified) ?
CtBP-E1A inh: -21; PI4K2A inh: -3; Six1-Eya2 inh: -8

Results for Cc1ccc(/C=N/N(C)C2=NS(=O)(=O)c3ccccc32)cc1 ?
USP2a block: 0%; CtBP-E1A inh: -11; PI4K2A inh: -5; Six1-Eya2 inh: -22; RGS4 inhibitor: -11%; Eya2 inh: -16%

How did CCOc1ccc(-n2c(SCC(=O)Nc3cc(C)ccc3C)nc3c([nH]c4ccccc43)c2=O)cc1 do in these assays?
PI4K2A inh: -4; RGS4 inhibitor: 9%

How did CC(=O)NC(c1ccc(N(C)C)cc1)c1cc(Cl)c2cccnc2c1O (stereo unspecified) do in these assays?
CtBP-E1A inh: inconclusive; PI4K2A inh: 1; Six1-Eya2 inh: -81*

How did CC(=O)c1ccc(OCCCC(=O)NNC(=O)c2ccccn2)cc1 do in these assays?
USP2a block: 0%; CtBP-E1A inh: -70*; PI4K2A inh: 0; Six1-Eya2 inh: inconclusive; RGS4 inhibitor: -9%; Eya2 inh: 1%

What do the screens show for `Cc1cnc(C(=O)Nc2c(-c3ccccc3)[nH][nH]c2=O)cn1`?
CtBP-E1A inh: 0; PI4K2A inh: inconclusive; Six1-Eya2 inh: 2

How did O=C1c2cccc3c2[C@H](CCC3)CN1[C@@H]1CN2CCC1CC2 do in these assays?
PI4K2A inh: -2

Results for COc1ccc(OC)c(NC(=O)CNC(=O)Cn2cnc3sc(C)cc3c2=O)c1 ?
USP2a block: -1%; CtBP-E1A inh: 8; PI4K2A inh: -1; Six1-Eya2 inh: 3; RGS4 inhibitor: 1%[56.9 µM]; Eya2 inh: 0%

How did Cc1c(Cl)cccc1NC(=O)Cn1cnc2nc3c(cc2c1=O)CCCC3 do in these assays?
PI4K2A inh: 3; RGS4 inhibitor: -21%

Results for COc1ccc(-c2nc3ccccn3c2CN2CCN(c3ccccc3F)CC2)cc1 ?
USP2a block: -11%; CtBP-E1A inh: -16; PI4K2A inh: 1; Six1-Eya2 inh: -18; RGS4 inhibitor: 7%; Eya2 inh: -18%

How did Cc1nnc(NC(=O)C2CCN(S(=O)(=O)c3cc([N+](=O)[O-])ccc3Cl)CC2)o1 do in these assays?
USP2a block: -1%; CtBP-E1A inh: -82*; PI4K2A inh: -4; Six1-Eya2 inh: -69*; RGS4 inhibitor: -5%; Eya2 inh: 3%

Results for CN1/C(=C\C(=S)NC(=O)c2ccccc2Cl)C(C)(C)c2ccccc21 ?
USP2a block: 0%; CtBP-E1A inh: -28; PI4K2A inh: -14; Six1-Eya2 inh: inconclusive; RGS4 inhibitor: -9%; Eya2 inh: -4%

What do the screens show for `COC(=O)/C(=C1/Oc2ccc(C(C)(C)C)cc2S1)C(F)(F)F`?
USP2a block: 2%; CtBP-E1A inh: 1; PI4K2A inh: 11; Six1-Eya2 inh: 8; RGS4 inhibitor: 21%; Eya2 inh: 0%
